Laboratory results taken from PubChem BioAssay (NCI).
Several values for one entry are separate records, joined by “and”; a condition that tells them apart may be missing. Equal values may be shown once. About 83,000 compounds went through this panel and 20% of them were active in at least one assay; those are over-represented in the sample as a whole.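 Testing used 96-well plates and a 48-hour single-concentration exposure. Example: -40 means 40% of the starting cells died.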 Values without a mark were called inactive. Activity calls are given as the source filed them. How the source made its calls: active means growth percent below 10; inactive means the rest.

Columns and labels:
Assay in all cases: NCI-60 one-dose screen, 48 h (100 = growth as untreated, 0 = no growth, -100 = all killed)
Details in all cases: 10 µM
[1] = tested on: T-47D breast
[2] = tested on: BT-549 breast
[3] = tested on: MDA-MB-435 melanoma
[4] = tested on: SW-620 colon
[5] = tested on: MCF7 breast
[6] = tested on: HCT-116 colon
[7] = tested on: HCC-2998 colon
[8] = tested on: KM12 colon
[9] = tested on: MDA-MB-468 breast

SMILES | growth [1] | growth [2] | growth [3] | growth [4] | growth [5] | growth [6] | growth [7] | growth [8] | growth [9]
O=C(c1ccc(O)cc1)C1[C@H](c2ccccc2Br)[C@@H](c2ccccc2)NC12C(=O)Nc1ccc(Cl)cc12 (stereo partly specified) | 18.2% | 15.7% | -16.4% (active) | -0.351% (active) | -17.2% (active) | 18.4% | -73.2% (active) | -20.7% (active) | -47.1% (active)
CC1=C2C(=C[C@@](C)(COCOCCCl)[C@@H]2O)C(=O)[C@](C)(O)C12CC2 | -15.8% (active) | -81.2% (active) | -81.1% (active) | 0.591% (active) | -46.2% (active) | 12.6% | -91.7% (active) | 0.906% (active) | –
COc1ccc(-c2nc(S(=O)(=O)c3ccc(C)cc3)c(S(C)(=O)=O)o2)cc1 | -75.7% (active) | -12.5% (active) | -97.1% (active) | -58.5% (active) | -53.1% (active) | -0.211% (active) | -87.6% (active) | -19% (active) | –
Cc1ccc(F)cc1N/C=c1\s/c(=C(\C#N)C(=O)Nc2ccccc2)n(-c2ccccc2)c1=O | 76.7% | 99.7% | 98.5% | 105% | 38.8% | 42% | 92.1% | 84.8% | –
O=C1CCC(N2Cc3cc(NC(=O)COc4ccccc4)ccc3C2=O)C(=O)N1 (stereo unspecified) | 49.2% | 4.38% (active) | 88.1% | 55.2% | 70.3% | 103% | 83.5% | 74.5% | –
CN1CCN(c2ccc(Nc3nc(NCCCNC(=O)c4ccccc4)c4sccc4n3)cc2)CC1 | 54.3% | 138% | 64.4% | 60.6% | 38.4% | 30.9% | 83.2% | 54.4% | –
COc1ccc(NC(=O)Cn2c(/C=C/c3ccc(N(C)C)cc3)nc3ccccc3c2=O)cc1 | 44.2% | -9.99% (active) | 54.3% | 48% | 21.5% | 28.6% | 63% | 50.5% | –
Brc1ccc(/C=C/c2n(Cc3ccc4ccccc4c3)c3ccccc3[n+]2Cc2ccc3ccccc3c2)cc1 | -58.1% (active) | -56.6% (active) | -94% (active) | -73.9% (active) | -65.7% (active) | -86.5% (active) | -98% (active) | -40.7% (active) | -88.7% (active)
O=C(Nc1ccc(Cl)c(C(F)(F)F)c1)c1cncc(C#Cc2cnc3ccc(N4CCOCC4)nn23)c1 | 1.27% (active) | -14.9% (active) | 19.3% | 19.4% | -13.3% (active) | -26.7% (active) | -13.3% (active) | -21.5% (active) | -30.8% (active)
COc1ccc(-c2ccc(SCC(=O)Nc3ccc(C#N)cc3)nn2)cc1 | 79.5% | 88.6% | 98.8% | 102% | 88.8% | 87% | 104% | 99.9% | 88.1%
Cc1cc(=O)oc2cc(OCCCCOc3ccc(/C=C/C(=O)Nc4ccc(F)c(Cl)c4)cc3)ccc12 | 67.1% | 93.2% | 92.7% | 96.9% | 77.8% | 87.6% | 123% | 91.3% | 120%
Cc1ccn2c(C(=O)c3ccccc3)cc(-c3cc(-c4ccc(N(C)C)cc4)c(C#N)c(N)n3)c2c1 | 63.6% | 58.1% | 78.8% | 69.7% | 54.3% | 63.4% | 92% | 74% | 50.7%
CC(C)NC(=O)c1cc(-c2ccc(NC(=O)Nc3ccc(N4CCN(C)CC4)c(C(F)(F)F)c3)cc2)nc2cccnc12 | -16.6% (active) | -95.5% (active) | -96.5% (active) | -64.6% (active) | -75.6% (active) | -90.6% (active) | -97.9% (active) | -83.6% (active) | -90.9% (active)
O=c1oc2ccc(-c3ccc(F)cc3F)cc2c(=O)n1-c1ccc(Cl)c(C(F)(F)F)c1 | -12.5% (active) | -37.4% (active) | -5.35% (active) | 13% | -16.2% (active) | 9.46% (active) | 2.17% (active) | -14% (active) | 3.54% (active) and -40.4% (active)
O=C(CSc1nnc(-c2ccc3nc(-c4ccc(Cl)cc4)[nH]c3c2)o1)Nc1ccc(Br)cc1 | 53.7% | -69.8% (active) | -88% (active) | -20.9% (active) | -25% (active) | -61.9% (active) | 28.9% | 15.6% | -4% (active)
N[C@@H](CSSC[C@H](N)C(=O)Nc1ccc(OCC2CCCC2)cc1)C(=O)Nc1ccc(OCC2CCCC2)cc1 | -68.9% (active) | -63.5% (active) | -100% (active) | -84% (active) | -73% (active) | -35.9% (active) | -96.5% (active) | -80.6% (active) | -93.4% (active)
COc1ccc(-c2nc(-c3ccccc3)c(-c3ccccc3)n2-c2ccc(S(=O)(=O)Nc3ncccn3)cc2)cc1OC | 43.1% | 68.3% | 95.1% | 98.1% | 71.2% | 67.4% | 82.8% | 78.3% | 67.8%
Cc1ccc2nc(COc3ccc(C(=O)NNC(=S)NCCc4ccccc4)cc3)[nH]c2c1 | 74% | 105% | 98.5% | 96.3% | 50.5% | 57.3% | 73.9% | 63.4% | 15.5%
O=C(Nc1ccc(I)cc1F)c1cc(-c2ccc(F)cc2F)ccc1O | -22.7% (active) | -12.5% (active) | 0.752% (active) | 10.1% | -12.8% (active) | 17.2% | 5.11% (active) | 6.39% (active) | -26.8% (active)
O=S(=O)(Nc1ncccn1)c1ccc(-n2c(-c3ccccc3)nc(-c3ccccc3)c2-c2ccccc2)cc1 | 52.2% | 69% | 101% | 91.9% | 71.1% | 86.4% | 89.3% | 88.4% | 85.7%
O=C1Nc2ccc(Cl)cc2/C1=C/c1ccc(OCc2ccccn2)cc1 | 69% | 78.8% | 76.9% | 47.5% | 28.9% | 28.5% | 105% | 78.8% | 50.4%
CN(C(=O)c1ccc(C(F)(F)F)cc1C(F)(F)F)c1sc2c(c1C#N)CCC(=O)C2 | 1.04% (active) | 20.8% | 101% | 18.9% | 85.8% | 25.2% | 94.4% | 74.3% | 51.9%
O=C(NO)c1ccc(Cn2ccc3c(NCc4ccccc4)ncnc32)cc1 | -16.8% (active) | -22% (active) | -26.5% (active) | -64.8% (active) | 9.85% (active) | -7.75% (active) | -3.05% (active) | 11.9% | -18.6% (active)
O=C1NC(=NC23CC4CC(CC(C4)C2)C3)N/C1=C\c1ccc2ncsc2c1 | -0.474% (active) | -11.5% (active) | 17.8% | 5.03% (active) | -9.76% (active) | 14.1% | 16.2% | 2.26% (active) | -48.2% (active)
CC[C@]12C=CCN3CC[C@@]4(c5cc(C#CCNc6ccc(C)c(Nc7nccc(-c8cccnc8)n7)c6)c(OC)cc5N(C)[C@H]4[C@@](O)(C(=O)OC)[C@@H]1OC(C)=O)C32 (stereo partly specified) | 45.5% | -3.24% (active) | 34% | 50% | 21.7% | 27.2% | 41.2% | 44.9% | 1.75% (active)
O=C(N/C(=C1/OCCN1Cc1ccccc1)[P+](c1ccccc1)(c1ccccc1)c1ccccc1)c1ccccc1 | 11.2% | -16.4% (active) | 18.5% | 12.5% | 1.56% (active) | 2.1% (active) | -10.8% (active) | -1.17% (active) | -30% (active)
Cn1cc(/C=N/Nc2cccc(Cl)n2)c2ccccc21 | 47.2% | 43.4% | 10.7% | 65.9% | 35.9% | 33.3% | 48.5% | 33.1% | -1.15% (active)
O/N=C(\CSc1nnc(-c2c[nH]c3ccccc23)n1-c1ccccc1)c1ccc(Cl)cc1 | 3.91% (active) | -66.7% (active) | -99.8% (active) | -37% (active) | 3.27% (active) | 0.742% (active) | 17% | 21.4% | -85.1% (active)
